Reference: PubChem BioAssay AID1240 (Sanford-Burnham Center for Chemical Genomics, 2008)
The whole screen tested about 50,000 compounds, of which about 800 (1.6%) showed an effect of 50% or more. The full list was thinned out, with strong results kept by preference.

Target: Bcl-2-like protein 10 (Homo sapiens) (UniProt Q9HD36)
Assay: TR3 peptide-Bcl-B binding displacers, biochemical primary FP assay, phenotype converters (AID 1240);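 further: 0% = Bcl-B with tracer peptide and DMSO and 100% = tracer peptide lacking Bcl-B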
Details: GST-Bcl-B / FITC-TR3 peptide fluorescence polarization; stronger effect = higher value; compound at 3.75 mg/L

Sequence of Bcl-2-like protein 10 (Homo sapiens) (Q9HD36 whole entry, looked up): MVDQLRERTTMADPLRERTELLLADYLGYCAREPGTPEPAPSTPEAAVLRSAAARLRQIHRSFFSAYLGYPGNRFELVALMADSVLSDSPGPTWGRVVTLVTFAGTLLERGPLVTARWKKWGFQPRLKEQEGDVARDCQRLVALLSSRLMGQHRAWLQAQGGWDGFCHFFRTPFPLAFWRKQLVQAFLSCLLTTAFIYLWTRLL

Structure (SMILES)	displacement
NC(CC(=O)OC1CCCCC1)C(=O)OC1CCCCC1 (centres undefined)	74.3%
COc1ccc(C(=O)N2CCN(Cc3ccc4c(c3)OCO4)CC2)cc1OC	10.6%
CCCOc1ccc(C=C2C(=O)N(C)C(=O)N(C)C2=O)cc1OC	1.3%
O=C1NC(=S)S/C1=C/c1cn(CCOc2ccc(Br)cc2)c2ccccc12	68.9%
COc1ccccc1N1C(=O)NC(=O)/C(=C\c2cc3ccccc3n2C)C1=O	165%
COc1ccc(N2C(=O)/C(=C/c3cn(-c4ccccc4)nc3-c3cccs3)SC2=S)cc1	0.4%
Cc1ccc(N2C(=O)Cn3c2nc2c3c(=O)n(C)c(=O)n2C)cc1Cl	-12.5%
O=C(CSc1nc2ccccc2s1)Nc1nc2ccccc2s1	7.4%
COc1cccc(/C=c2/sc3nc4ccccc4n3c2=O)c1	92.4%
COc1ccc(C(NC(C)=O)NC(C)=O)cc1OC	6.3%
CCOC(=O)C1=C(O)CSC1=Nc1ccc(C)cc1	-15.6%
COc1cc(/C=c2\sc3nc4ccccc4n3c2=O)cc(I)c1OCC(=O)O	-4.2%
O=c1[nH]c(=O)n(-c2cccc(Cl)c2)c(O)c1C=NCCCn1ccnc1	142%
O=C1/C(=C/c2ccc(I)o2)SC(=S)N1c1cccc(C(F)(F)F)c1	55.7%
Cc1ccc(NC(=O)c2cccc(C(=O)Nc3ccc(C)c(C)c3)c2)cc1C	-0.1%
Cc1ccc(N2C(=O)c3ccc(C(=O)O)cc3C2=O)c(C)c1	1.6%
CCc1ccccc1NC(=O)/C(C#N)=C/c1cn(CC(=O)Nc2ccccc2)c2ccccc12	-26.1%
N#C/C(=C\c1cn(CC(=O)Nc2ccccc2)c2ccccc12)C(=O)Nc1ccccc1	-36.7%
CC(=O)N(Cc1ccc2c(c1)OCO2)C1CC(=O)N(c2cccc(Cl)c2)C1=O (centres undefined)	16%
Cc1cccc(N2C(=O)S/C(=C\c3ccccc3)C2=O)c1	12.3%
COC(=O)c1ccccc1P(C)(C)=O	1%
O=C1NC(=S)N/C1=C/c1ccc(N2CCOCC2)cc1	94.5%
CCn1c(O)c(/C=N/N=C2CCCC2)c2ccc(C3=NNC(=O)CC3)cc21	45.9%

Structure (SMILES)	displacement
O=C(Oc1ccc(Cl)cc1)c1cccc(S(=O)(=O)N2CCOCC2)c1	-8.4%
CCOC(=O)c1ccccc1NC(=O)CN(c1ccc(Br)cc1)S(C)(=O)=O	-5%
CCOC(=O)C1=NNC2C(=O)N(c3ccc(C)c(C)c3)C(=O)C12 (centres undefined)	4.5%
O=C1C(=O)N(c2cccc(Br)c2)C(c2ccccc2)/C1=C(/O)c1ccccc1 (centres undefined)	12%
O=C1CS/C(=N/N=C/c2ccc(-c3ccc(Cl)cc3)o2)N1	-6.7%
NC1=NC(=O)/C(=C/c2ccc(Br)cc2)S1	3.7%
CCn1c(O)c(/C=N/N=C/c2ccccc2)c2ccc(C3=NNC(=O)CC3)cc21	119%
Cc1ccc(-c2csc(NC(=O)c3ccc(S(=O)(=O)N4CCCCCC4)cc3)n2)cc1	-19%
O=C(Nc1ccc(S(=O)(=O)N2CCc3ccccc32)cc1)c1ccc(-c2ccccc2)cc1	89.5%
CCOC(=O)C(=C/C=C/c1ccccc1)C(=O)OCC	-2.3%
O=C1C(Cl)=C(N2CCOCC2)C(=O)C(Cl)=C1/C=C/N1CCOCC1	24.3%
COc1ccc(N2C(=O)NC(=O)/C(=C/c3ccc(-c4ccc([N+](=O)[O-])cc4Cl)o3)C2=O)cc1	20.3%
O=C1c2cccc3c(N4CCCCC4)ccc(c23)C(=O)N1CCO	66.1%
CCOc1ccc(-c2nc(Cc3ccccc3OC)no2)cc1	-6.4%
CN1C(=O)/C(=C\c2ccc(OCCOc3ccc([N+](=O)[O-])cc3)cc2)SC1=S	-0.4%
O=C(Cn1c2ccccc2c(=O)c2ccccc21)N/N=C/c1cc([N+](=O)[O-])ccc1N1CCCCCC1	-7%
O=C(CSc1nc2ccc([N+](=O)[O-])cc2s1)N1CCOCC1	1.4%
Cc1ccc(-c2noc(COc3ccc4ccccc4c3)n2)cc1	11%
COc1ccccc1OCCNC(=O)c1ccc(Br)cc1	-19.3%
COC(=O)c1ccc(C(=O)OC)c(NC(=O)CC(c2ccccc2)c2ccccc2)c1	63.5%
O=c1/c(=C/c2ccccn2)sc2nc3ccccc3n12	102%
Cc1cccc(N2C(=O)/C(=C/c3ccco3)SC2=S)c1C	1.9%
CCOC(=O)C1=C(C)NC(=O)CC1c1cc2c(cc1Br)OCO2 (centres undefined)	-6.4%

Structure (SMILES)	displacement
CCC1=NN2C(=N)/C(=C/c3ccc(-c4ccc([N+](=O)[O-])cc4Cl)o3)C(=O)N=C2S1	15.1%
CNS(=O)(=O)c1ccc(N/C=C(\C=O)c2nc3cc(Cl)ccc3o2)cc1	12.6%
COc1cccc(/C=C2\SC(=S)N(Cc3ccccc3)C2=O)c1OC	8.6%
COc1ccc(NC(=O)C(=O)NCc2ccc(C)cc2)c(OC)c1	10.4%
C/C(=N/NC(=O)c1cccnc1)c1cc(O)ccc1O	-12%
Cc1ccc2c(c1)NC(c1ccccc1)C1=C(CC(C)(C)CC1=O)N2 (centres undefined)	-3.1%
COc1ccc(/C=c2\sc3nc(-c4ccccc4)nn3c2=O)cc1	77.5%
O=C(c1cccc(F)c1)N1CCN(C(=O)c2cccc(Cl)c2)CC1	-18.6%
CCn1cc(/C=C2\C(=O)NC(=O)N(c3ccc(Cl)cc3)C2=O)c2ccccc21	-18.6%
COc1ccc(-n2nc3ccc(NC(=O)COc4ccccc4Cl)cc3n2)cc1	19.9%
Cc1ccc(NC2C=CS(=O)(=O)C2)cc1C (centres undefined)	6.7%
CCCCOC(=O)c1ccc(NC(=O)COc2ccc3c(C)cc(=O)oc3c2)cc1	28.5%
COc1ccc(Br)cc1C(=O)Nc1cccc(-c2nc3cc(C)ccc3o2)c1C	20.2%
CC(=NCc1ccccc1)c1c(C)[nH]n(-c2nc3ccccc3s2)c1=O	12.2%
CCOc1cc(OCC)cc(C(=O)Nc2ccc(-c3nc4ncccc4o3)cc2)c1	0.6%
COc1ccc(S(=O)(=O)Nn2cnnc2)cc1	-1%
CCC1=NN2C(=N)/C(=C/c3ccc(-c4cccc([N+](=O)[O-])c4)o3)C(=O)N=C2S1	124%
CCOC(=O)C1=C(O)/C(=C/c2ccc(N(C)C)cc2)SC1=Nc1cccc(Cl)c1	-53.7%
Cc1nc2ccccc2n1C(=O)c1ccco1	-3.1%
CCN1C(=O)/C(=C\c2ccc(O)c(OC)c2)SC1=S	-3.9%
N#C/C(=C\c1ccc(-c2cccc(Cl)c2)o1)c1ccccc1	-6.4%
CCOC(=O)C1=C(O)/C(=C/c2ccc(Cl)cc2)SC1=Nc1ccc(C)cc1	5.9%
CN(C)c1ccc(/C=C/C(=O)c2ccc3c(c2)OCCO3)cc1	-18.8%
